Assay results: PubChem BioAssay (EPA / NIEHS)
“And” between values parts separate entries of the source, which are not always exact repeats. Equal entries are not always repeated. Inconclusive results are not listed. More than one record can exist for a structure, and the calls need not agree. The source made the active and inactive calls. Rule for the calls, unless noted: active = hit-call score of the fitted dose curve at least 0.9, where 1 is the maximum; inactive = score below 0.9.

Legend:
KRT18 (gene 3875) = test: BSK_BE3C_Keratin818: BioMAP Diversity Plus: BE3C Assay for Keratin 818 Biomarker Activity (AID 2284282); conditions: primary human bronchial epithelial cells
Summary of the method: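 ELISA readout of Keratin 8/18 in human primary bronchial epithelial cultures after 24 h chemical exposure, DMSO baseline. Parallel SRB staining (0.1%, TCA-fixed, 560 nm) served as cytotoxicity check.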

[1] = read-out: Matrix Metallopeptidase 9 (MMP9), MMP9 (gene 4318); test: BSK_BE3C_MMP9: BioMAP Diversity Plus: BE3C Assay for Matrix Metallopeptidase 9 (MMP9) Biomarker Activity (AID 2284283); conditions: primary human bronchial epithelial cells
Summary of the method: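 Cells were dosed, incubated 24 h, then assayed for MMP-9 by ELISA; activity was fitted upward against DMSO. The system used human lung primary bronchial epithelial cells, with SRB total-protein staining run alongside for cytotoxicity.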

[2] = read-out: Plasminogen activator inhibitor-1 (PAI1), SERPINE1 (gene 5054); test: BSK_CASM3C_PAI1: BioMAP Diversity Plus: CASM3C Assay for Plasminogen activator inhibitor-1 (PAI1) Biomarker Activity (AID 2284284); conditions: primary human coronary artery smooth muscle cells;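 note: PAI-1 protein level measured by ELISA 24 h after dosing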
[3] = read-out: Monocyte Chemoattractant Protein-1 (MCP1), CCL2 (gene 6347); test: BSK_hDFCGF_MCP1: BioMAP Diversity Plus: hDFCGF Assay for Monocyte Chemoattractant Protein-1 (MCP1) Biomarker Activity (AID 2284285); conditions: primary human foreskin fibroblasts
Summary of the method: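 MCP-1 ELISA readout was taken 24 hours after dosing primary human dermal fibroblasts in the hDFCGF system, with DMSO as baseline. Parallel sulforhodamine B staining of total protein tracked overt cytotoxicity.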

[4] = read-out: Intercellular Adhesion Molecule 1 (ICAM1), ICAM1 (gene 3383); test: BSK_hDFCGF_ICAM1: BioMAP Diversity Plus: hDFCGF Assay for Intercellular Adhesion Molecule 1 (ICAM1) Biomarker Activity (AID 2284287); conditions: primary human foreskin fibroblasts
Summary of the method: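 ICAM-1 ELISA readout 24 h after dosing, DMSO as baseline, in human dermal foreskin fibroblast cultures. Cytotoxicity checked in parallel wells by SRB staining (0.1% SRB, 10% TCA fixation, 560 nm).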

[5] = read-out: TIMP metallopeptidase inhibitor 2 (TIMP2), TIMP2 (gene 7077); test: BSK_hDFCGF_TIMP2: BioMAP Diversity Plus: hDFCGF Assay for TIMP metallopeptidase inhibitor 2 (TIMP2) Biomarker Activity (AID 2284289); conditions: primary human foreskin fibroblasts
Summary of the method: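 Primary human foreskin fibroblasts in the hDFCGF system, dosed for 24 h; TIMP-2 level measured by ELISA, fitted in the positive direction against DMSO; cytotoxicity checked in parallel by sulforhodamine B total protein staining.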

[6] = read-out: Thrombomodulin, THBD (gene 7056); test: BSK_LPS_Thrombomodulin: BioMAP Diversity Plus: LPS Assay for Thrombomodulin Biomarker Activity (AID 2284296); conditions: primary human HUVEC with PBMC
Summary of the method: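 Thrombomodulin on the surface of LPS-activated endothelial/PBMC co-cultures was quantified by ELISA at 24 hours post-dosing, with DMSO as baseline. Parallel SRB total-protein staining flagged overt cytotoxicity.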

[7] = IUF_NPC2c_oligodendrocyte_migration_120hr: Leibniz Research Institute for Environmental Medicine (IUF) 120-hour Neural Progenitor Cell Migration Assay for Oligodendrocyte Migration (NPC2c) (AID 2284297);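 note: O4-positive oligodendrocyte migration distance divided by radial glia migration distance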
Summary of the method: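 Primary hNPC spheres migrating on extracellular matrix, exposed five days to a 7-point dilution series with solvent control. Oligodendrocyte migration was scored by high-content imaging of O4 immunostaining and expressed relative to radial glia distance.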

[8] = IUF_NPC2a_radial_glia_migration_120hr: Leibniz Research Institute for Environmental Medicine (IUF) 120-hour Neural Progenitor Cell Migration Assay for Radial Glia Migration (NPC2a) (AID 2284298)
Summary of the method: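 In this multiplexed test, fetal hNPC spheres migrate radially on poly-D-lysine/laminin in N2 medium (37C, 5% CO2, pH 7.2-7.6) under continuous compound exposure over five days. Migration is scored at 120 h from automated Hoechst nuclear imaging.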

[9] = IUF_NPC2a_radial_glia_migration_72hr: Leibniz Research Institute for Environmental Medicine (IUF) 72-hour Neural Progenitor Cell Migration Assay for Radial Glia Migration (NPC2a) (AID 2284299)
Summary of the method: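 Radial glia migration (µm, sphere core edge to migration front, four directions averaged) from brightfield images at 72 h; hNPC spheres differentiating on PDL/laminin in N2 medium, compound exposure at 7 concentrations from plating.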

[10] = IUF_NPC2b_neuronal_migration_120hr: Leibniz Research Institute for Environmental Medicine (IUF) 120-hour Neural Progenitor Cell Migration Assay for Neuron Migration (NPC2b) (AID 2284300)
Summary of the method: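 Neurons identified by TUBB3 immunostaining and Hoechst nuclei; migration distance measured automatically on fixed wells at 120 h, normalized to glia migration. Exposure spanned five days of differentiation in N2 medium, seven test concentrations.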

[11] = IUF_NPC3_neuronal_differentiation_120hr: Leibniz Research Institute for Environmental Medicine (IUF) 120-hour Neuronal Differentiation Assay (NPC3) (AID 2284301)
Summary of the method: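 Neuronal differentiation of primary human neural progenitors measured by high-content imaging: percent TUBB3+ of Hoechst+ nuclei within migrated area at 120 h, seven-point serial dilution plus solvent control, gain or loss relative to DMSO.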

[12] = IUF_NPC4_neurite_length_120hr: Leibniz Research Institute for Environmental Medicine (IUF) 120-hour Neuronal Morphology Assay for Neurite Length (NPC4) (AID 2284302)
Summary of the method: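 Neurons from differentiating human fetal neural progenitor spheres are scored for average neurite length after five days of compound exposure. Fitting uses DMSO as negative control.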

CD69, CD69 (gene 969) = test: BSK_LPS_CD69: BioMAP Diversity Plus: LPS Assay for CD69 Biomarker Activity (AID 2284303); conditions: primary human HUVEC with PBMC
Summary of the method: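 CD69 surface levels were read by ELISA after 24 h chemical treatment of an LPS-stimulated HUVEC plus PBMC co-culture; positive-direction fit against DMSO vehicle.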

[13] = IUF_NPC4_neurite_area_120hr: Leibniz Research Institute for Environmental Medicine (IUF) 120-hour Neuronal Morphology Assay for Neurite Area (NPC4) (AID 2284305; active = hit-call score of the fitted dose curve at least 0.9, where 1 is the maximum)
Summary of the method: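 Endpoint at 120 h: automated imaging of TUBB3/Hoechst-stained differentiating human neural progenitor spheres, neurite area per neuron from skeletonization. DMSO solvent control, not above 0.1%, set the baseline; medium was half-replaced on day 3.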

[14] = IUF_NPC2-5_cytotoxicity_72hr: Cytotoxicity Assessment at 72 hours in the Leibniz Research Institute for Environmental Medicine (IUF) Neural Progenitor Cell Migration and Differentiation Assay for Cytotoxicity (NPC2-5) (AID 2284306; active = hit-call score of the fitted dose curve at least 0.9, where 1 is the maximum;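 note: LDH release into supernatant measured by resorufin fluorescence marking membrane damage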)
Summary of the method: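 Primary human neural progenitor spheres migrate and differentiate on laminin. Compound is present from the start of differentiation, with DMSO kept at or below 0.1%. At 72 h, supernatant LDH is quantified fluorometrically, with values fitted in the positive direction.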

[15] = IUF_NPC2-5_cytotoxicity_120hr: Cytotoxicity Assessment at 120 hours in the Leibniz Research Institute for Environmental Medicine (IUF) Neural Progenitor Cell Migration and Differentiation Assay (NPC2-5) (AID 2284307; active = hit-call score of the fitted dose curve at least 0.9, where 1 is the maximum;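 note: LDH released into supernatant as membrane damage marker via resorufin fluorescence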)
Summary of the method: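 Fluorescence (RFU) from LDH-driven resazurin reduction in medium supernatants measured loss of membrane integrity after 120 h of compound exposure of differentiating primary human neural progenitor spheres on an extracellular matrix.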

[16] = IUF_NPC2-5_cell_number_120hr: Cell Number Assessment at 120 hours in the Leibniz Research Institute for Environmental Medicine (IUF) Neural Progenitor Cell Migration and Differentiation Assay (NPC2-5) (AID 2284308);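 note: count of Hoechst-stained nuclei in migration zone around plated human neural progenitor spheres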
Summary of the method: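 Cell number is taken as all Hoechst-positive nuclei detected in the area into which cells migrate out of the sphere, scored at 120 h and referenced to DMSO solvent control, which was kept at no more than 0.1%.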

[17] = IUF_NPC2-5_viability_120hr: Viability Assessment at 120 hours in the Leibniz Research Institute for Environmental Medicine (IUF) Neural Progenitor Cell Migration and Differentiation Assay (NPC2-5) (AID 2284312)
Summary of the method: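 Human fetal (GW 16-19) neural progenitor spheres of 0.3 mm were plated on poly-D-lysine/laminin in N2 differentiation medium and exposed from day 0 for 120 h, with half-medium refresh at day 3. Viability was read as alamar blue resazurin-to-resorufin fluorescence against DMSO.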

[18] = CCTE_Mundy_HCI_iCellGluta_NOG_NeuriteLength: CCTE's Neurite Outgrowth Assay in iCellGluta cells for Neurite Length, Mundy Lab (AID 2284318; active = hit-call score of the fitted dose curve at least 0.9, where 1 is the maximum)
Summary of the method: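 Automated high-content imaging of betaIII-tubulin (Alexa Fluor-488) and Hoechst-stained cells gave neurite length, normalized to the DMSO baseline.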

[19] = IUF_NPC1_cytotoxicity_72hr: Cytotoxicity Assessment at 72 hours in the Leibniz Research Institute for Environmental Medicine (IUF) Neural Progenitor Cell Proliferation Assay (NPC1) (AID 2284332; active = hit-call score of the fitted dose curve at least 0.9, where 1 is the maximum;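 note: rising LDH signal means more cytotoxicity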)
Summary of the method: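 Cytotoxicity by LDH membrane-integrity assay on medium supernatants, fluorescence via resazurin reduction, after 3-day single exposure of primary hNPC spheres at 37C, pH 7.2-7.6 with growth factors. Fitted upward against baseline.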

[20] = CCTE_Mundy_HCI_iCellGluta_NOG_NeuriteCount: CCTE's Neurite Outgrowth Assay in iCellGluta cells for Neurite Count, Mundy Lab (AID 2284342; active = hit-call score of the fitted dose curve at least 0.9, where 1 is the maximum;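 note: chemical exposure about 48 hours starting 2 hours after plating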)

Measured: AC50

[Cd+2].[Cl-].[Cl-]
inactive: KRT18 (gene 3875) | [6] | CD69, CD69 (gene 969) | [19]
active: [1] 32 µM and 27.7 µM | [2] 10.9 µM and 13.8 µM | [3] 4.82 µM and 1.76 µM | [4] 9.72 µM and 13.9 µM | [5] 3.97 µM and 2.93 µM | [7] 15.1 µM | [8] 8.38 µM | [9] 8.95 µM | [10] 17.7 µM | [11] 0.00342 µM | [12] 7.58 µM | CD69, CD69 (gene 969) 7.19 µM | [13] 15.6 µM | [14] 13.5 µM | [15] 11.2 µM | [16] 4.7 µM | [17] 6.4 µM | [18] 10.8 µM | [20] 11.4 µM
